Assay results from PubChem BioAssay.
Activity calls are given as the source filed them.

Columns and labels:
[1] = test system: Human papillomavirus type 1a protein E7 (residues 44-93); test: small molecules binding HPV E7 44-93 – biochemical, small-molecule microarray, residues 44-93, 635 nm fluorescence, primary screen (AID 1108); details: fluorescence 635 nm, higher = more signal;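 further: E7 fragment applied at 1 µg/mL in TBST for 1 h at 4 C; score combines spot fluorescence with its signal to noise ratio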
[2] = hepatitis C replication reporter changes, two-sided – Huh7 cells, luciferase reporter, HCV replication inhibitor project, primary screen (AID 1109); details: Huh7 HCV replicon luciferase reporter, 48 h; higher = more signal;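 further: huh7 hepatoma cells harbouring a luciferase neomycin HCV replicon reporter; luciferase luminescence as measure of HCV replicon replication; test concentration not given here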
[3] = target: Left-right determination factor 2 (Homo sapiens) (UniProt O00292); test: small molecules binding LEFTY2 protein – biochemical, small-molecule microarray, 635 nm fluorescence scan, primary screen (AID 1110); details: higher = more signal
[4] = target: Calmodulin-1 (Homo sapiens) (UniProt P0DP23); test: small molecules binding calmodulin-1 with EGTA – biochemical, small-molecule microarray, Cy5-labelled CALM1, profiling panel (AID 1111); details: Cy5-CALM1 binding fluorescence, higher = more signal;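 further: labelled calmodulin applied in Tris saline Tween buffer holding calcium plus EGTA and DTT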
[5] = target: Calmodulin-1 (Homo sapiens) (UniProt P0DP23); test: small molecules binding Ca-loaded calmodulin-1 – biochemical, small-molecule microarray, Cy5-labelled CALM1, plus calcium, artefact control for SMM control-protein annotation, profiling panel (AID 1112); details: Cy5-CALM1 binding fluorescence, higher = more signal;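 further: score merges spot fluorescence with signal to noise from triplicate slides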
[6] = probe aWnt5a binding to arrayed compounds – biochemical, biotinylated probe, 635/667 nm fluorescence, primary screen (AID 1113); details: small-molecule microarray, higher = more signal;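 further: score merges 667 nm fluorescence intensity with signal-to-noise per printed feature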
[7] = probe aShh binding to arrayed compounds – biochemical, biotinylated probe, 635/667 nm fluorescence, primary screen (AID 1114); details: small-molecule microarray, higher = more signal;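 further: probe is biotin-labelled aShh protein from a stem cell growth factor screen; measures binding of labelled protein to compounds printed on the slide; score merges feature fluorescence at 667 nm with signal-to-noise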
[8] = probe aNog binding to arrayed compounds – biochemical, biotinylated probe, 635/667 nm fluorescence, primary screen (AID 1115); details: small-molecule microarray, higher = more signal;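 further: probe is biotinylated aNog protein used at 0.15 µg/mL for 1 h at 4 C; z-score combines 667 nm fluorescence of each spot with its signal to noise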
[9] = target: Torsin-1A-interacting protein 1 (Homo sapiens) (UniProt Q5JTV8); test: compound microarray binding of lysate hLAP1 – cell lysate, small-molecule microarray, COS7 lysate, 635/667 nm fluorescence, primary screen (AID 1116); details: 635 nm fluorescence, higher = more signal
[10] = target: Alpha-bungarotoxin (Bungarus multicinctus) (UniProt P60615); test: compounds binding labelled alpha-BTX control protein – biochemical, small-molecule microarray, Alexa647 label, 635/667 nm fluorescence, artefact control for SMM control protein annotation, profiling panel (AID 1117); details: alpha-BTX-A647 binding fluorescence, higher = more signal
Albumin (Bos taurus) = Albumin (Bos taurus) (UniProt P02769); test: compounds binding labelled BSA control protein – biochemical, small-molecule microarray, Alexa647 label, 635/667 nm fluorescence, artefact control for SMM control protein annotation, profiling panel (AID 1118); details: BSA-A647 binding, fluorescence 635 nm, higher = more signal;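 further: score merges 667 nm emission intensity and signal-to-noise per printed compound spot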
[11] = probe aXIP binding to arrayed compounds – biochemical, NeuroSMM set, 635/667 nm fluorescence, primary screen (AID 1119); details: small-molecule microarray, higher = more signal, called active from +8 up or from −8 down;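 further: probe is the protein aXip251-270 applied at 1 µg/mL to compound-printed slides; binding of probe to printed compounds measured as 667 nm fluorescence plus signal to noise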
[12] = probe aNOTCH3 binding on compound microarray – biochemical, small-molecule microarray, 635/667 nm fluorescence, primary screen (AID 1120); details: higher = more signal;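 further: probe is a biotin-tagged antibody raised against NOTCH3 rather than NOTCH3 protein; score merges spot fluorescence near 667 nm with spot signal to noise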
[13] = probe aNOTCH2 binding on compound microarray – biochemical, small-molecule microarray, 635/667 nm fluorescence, primary screen (AID 1121); details: higher = more signal;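 further: score merges feature fluorescence read at 667 nm with its signal to noise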
[14] = target: Carbonic anhydrase 2 (Homo sapiens) (UniProt P00918); test: compounds binding carbonic anhydrase 2 – biochemical, small-molecule microarray, Alexa647-labelled CAII, profiling panel (AID 1122); details: CAII-A647 binding fluorescence, higher = more signal
[15] = COS7 lysate on small-molecule microarray, probe aHis, 635 nm (AID 1123); details: COS7 cell lysate, fluorescence, higher = more signal;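 further: z-score combines 667nm fluorescence intensity with signal-to-noise per printed compound spot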
[16] = probe aLAP1 signal on lysate-treated microarray – cell lysate, small-molecule microarray, COS7 lysate, primary screen (AID 1124); details: probe aLAP1, fluorescence, higher = more signal;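 further: lysate comes from COS7 cells expressing LAP1 and is applied at 0.3 µg/mL; score merges spot fluorescence near 667 nm with signal-to-noise over triplicate slides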
Sam68 (KHDRBS1) = test: compounds binding KHDRBS1 protein – biochemical, small-molecule microarray, 635 nm fluorescence, primary screen (AID 1125); details: higher = more signal;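 further: score merges 667 nm channel intensity with signal to noise over triplicate slides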
[17] = test system: Chordin-like protein 2 (CHRDL2); test: compounds binding chordin-like 2 – biochemical, small-molecule microarray, 635 nm fluorescence, primary screen (AID 1126); details: fluorescence 635 nm, higher = more signal;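 further: printed compound slides probed with Chrdl2 protein at 4 µg/mL for 1 h at 4 C; score merges 667 nm emission intensity with signal to noise over three replicate slides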
[18] = target: Concanavalin-A (Canavalia ensiformis) (UniProt P02866); test: compounds binding concanavalin A lectin – biochemical, small-molecule microarray, Alexa647 label, 635 nm, artefact control for SMM control protein annotation, primary screen (AID 1127); details: ConA-A647 binding fluorescence, higher = more signal;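 further: z combines 667 nm emission intensity with signal-to-noise across three replicate slides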
Concanavalin-A (Canavalia ensiformis), sequence (P02866 whole entry, looked up): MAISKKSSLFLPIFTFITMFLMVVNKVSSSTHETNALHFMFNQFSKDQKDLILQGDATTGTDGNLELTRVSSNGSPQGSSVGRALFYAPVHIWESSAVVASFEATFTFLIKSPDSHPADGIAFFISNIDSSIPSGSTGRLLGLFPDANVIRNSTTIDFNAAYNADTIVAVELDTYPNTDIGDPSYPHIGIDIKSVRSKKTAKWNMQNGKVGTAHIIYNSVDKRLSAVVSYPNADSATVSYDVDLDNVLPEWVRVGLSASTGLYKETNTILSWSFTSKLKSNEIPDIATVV

Left-right determination factor 2 (Homo sapiens), sequence (O00292 whole entry, looked up): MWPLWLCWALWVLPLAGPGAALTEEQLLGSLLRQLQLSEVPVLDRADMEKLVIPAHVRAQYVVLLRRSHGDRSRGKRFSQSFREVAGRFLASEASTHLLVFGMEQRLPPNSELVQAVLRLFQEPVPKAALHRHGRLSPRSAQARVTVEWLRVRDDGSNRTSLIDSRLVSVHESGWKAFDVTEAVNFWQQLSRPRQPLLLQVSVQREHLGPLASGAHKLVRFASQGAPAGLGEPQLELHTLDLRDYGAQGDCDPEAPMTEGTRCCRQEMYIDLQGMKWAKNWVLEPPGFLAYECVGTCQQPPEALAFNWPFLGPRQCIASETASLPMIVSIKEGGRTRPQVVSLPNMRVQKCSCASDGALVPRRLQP
Torsin-1A-interacting protein 1 (Homo sapiens), sequence (Q5JTV8 whole entry, looked up): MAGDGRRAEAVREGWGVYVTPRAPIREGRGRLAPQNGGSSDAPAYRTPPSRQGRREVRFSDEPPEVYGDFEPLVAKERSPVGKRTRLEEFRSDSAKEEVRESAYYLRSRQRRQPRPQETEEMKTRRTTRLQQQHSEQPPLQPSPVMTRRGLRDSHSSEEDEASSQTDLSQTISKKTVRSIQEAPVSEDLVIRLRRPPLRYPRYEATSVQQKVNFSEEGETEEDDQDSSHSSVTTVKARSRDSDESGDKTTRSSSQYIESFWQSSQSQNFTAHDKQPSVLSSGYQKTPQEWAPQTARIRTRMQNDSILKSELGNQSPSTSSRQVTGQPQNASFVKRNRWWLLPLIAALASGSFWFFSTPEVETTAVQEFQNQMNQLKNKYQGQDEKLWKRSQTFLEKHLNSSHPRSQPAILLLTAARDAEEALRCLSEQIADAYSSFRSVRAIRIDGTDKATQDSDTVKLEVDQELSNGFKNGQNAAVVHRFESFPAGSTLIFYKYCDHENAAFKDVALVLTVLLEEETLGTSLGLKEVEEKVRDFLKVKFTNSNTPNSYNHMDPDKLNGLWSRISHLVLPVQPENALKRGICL
Alpha-bungarotoxin (Bungarus multicinctus), sequence (P60615 whole entry, looked up): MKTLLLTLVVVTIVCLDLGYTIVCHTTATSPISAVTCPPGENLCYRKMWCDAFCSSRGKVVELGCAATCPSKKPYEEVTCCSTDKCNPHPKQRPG
Albumin (Bos taurus), sequence (P02769 whole entry, looked up): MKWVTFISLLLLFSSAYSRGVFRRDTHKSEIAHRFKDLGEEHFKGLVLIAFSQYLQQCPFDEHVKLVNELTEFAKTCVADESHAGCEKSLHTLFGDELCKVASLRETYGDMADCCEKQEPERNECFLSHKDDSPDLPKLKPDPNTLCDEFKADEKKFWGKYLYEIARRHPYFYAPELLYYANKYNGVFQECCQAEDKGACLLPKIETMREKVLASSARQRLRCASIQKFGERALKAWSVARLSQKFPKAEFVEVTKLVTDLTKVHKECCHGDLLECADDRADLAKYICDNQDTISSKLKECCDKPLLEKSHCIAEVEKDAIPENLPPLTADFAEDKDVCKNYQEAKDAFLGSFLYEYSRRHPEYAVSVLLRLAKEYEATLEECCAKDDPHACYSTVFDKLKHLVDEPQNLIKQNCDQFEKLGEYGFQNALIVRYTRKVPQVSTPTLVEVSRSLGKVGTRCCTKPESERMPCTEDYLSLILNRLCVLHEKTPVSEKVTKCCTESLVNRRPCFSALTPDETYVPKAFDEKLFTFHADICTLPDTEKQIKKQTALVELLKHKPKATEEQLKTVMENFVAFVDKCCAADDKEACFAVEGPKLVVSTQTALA

SMILES	composite z-score [1]	z-score [2]	composite z-score [3]	composite z-score [4]	composite z-score [5]	composite z-score [6]	composite z-score [7]	composite z-score [8]	composite z-score [9]	composite z-score [10]	composite z-score (Albumin (Bos taurus))	composite Z-score [11]	composite z-score [12]	composite z-score [13]	composite z-score [14]	composite z-score [15]	composite z-score [16]	composite z-score (Sam68 (KHDRBS1))	composite z-score [17]	composite z-score [18]
C=CC[C@@]12N=C(c3ccc(OCCCO)cc3)O[C@@H]1c1ccccc1N(Cc1ccccc1)C2=O	0.598	-2.27	0.657	0.792	0.355	0.127	-0.114	1.1	1.16	0.858	0.0349	0.407 (inactive)	0.405	0.14	0.463	3.15	0.532	1.3	1.43	1.02
COCCOC(=O)N1C(=O)[C@@]2(c3cc(C#CCCO)ccc31)[C@H](c1ccccc1OCCO)N1[C@H](c3ccccc3)[C@H](c3ccccc3)OC(=O)[C@H]1[C@@H]2C(=O)N1CCc2cc(OC)c(OC)cc2C1	1.42	-1.36	0.507	1.07	0.0615	-0.0882	-0.0119	-0.0331	1.52	1.49	0.329	0.339 (inactive)	0.0562	-0.101	0.4	1.85	1.02	1.31	0.469	1.09
COCCOC(=O)N1C(=O)[C@@]2(c3ccccc31)[C@H](c1ccc(OCCO)cc1)N1[C@H](c3ccccc3)[C@H](c3ccccc3)OC(=O)[C@H]1[C@@H]2C(=O)N1CCN(c2ncccn2)CC1	1.41	-1.47	1.06	1.51	0.039	-0.001	-0.043	0.998	1.5	1.26	0.0718	-0.216 (inactive)	0.146	0.0248	0.351	1.78	0.282	1.3	0.756	1.1
